Results on 39 compounds are retold here after PubChem BioAssay (Tox21).

Where “and” joins values, the source holds several entries; their conditions need not be identical. Equal values may be shown once. Records with an inconclusive call do not appear. Entries that show only a call come without a potency. A structure can be active in one record and inactive in another. Calls of active or inactive are those of the source. The call rests on the fitted dose curve.

One experiment is described as follows: p53 small molecule agonists, cell-based qHTS assay with human liver microsomes (AID 1963577).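 Further: p53 response element beta-lactamase reporter cells with liver microsomes plus NADPH.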 Particulars: HCT-116 p53RE-bla with human liver microsomes, ratio, 16 h; series mostly up to 66 µM. In outline: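 16 h, 37 C exposure of p53RE-bla cells to compounds with human liver microsomes and NADPH (0.5 mg/mL final each); detection via LiveBLAzer mixture, 2 h dark at room temperature.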
For orientation: In qHTS, concentration-response curves come from the screen itself.
Consider `Cc1nc2ccccc2s1`, for which the Potency entry was “inactive”.
Consider `COCCOCCOCCOCCOCCO`, for which the Potency result is “inactive”.
Turning to `O=C(O)c1cc(-c2ccccc2)nc2ccccc12`, the Potency entry is “inactive”.
Consider `COc1cc(C(=S)N2CCOCC2)ccc1O`, for which the Potency result was “inactive”.
Regarding `O=C(O)CCCCCCCCCCCC(=O)O`, the Potency entry was “inactive”.
The same measure, in the same setting: then `O=S(=O)(O)c1cccc2ccccc12`, with “inactive”; and `COC(=O)CCCCC(=O)O`, with “inactive”; and `CN(CCOc1ccc(CC2SC(=O)NC2=O)cc1)c1ccccn1` (configuration not stated), with “inactive”.
As to `O=C(c1ccc(O)cc1O)c1ccc(O)cc1O`, the Potency entry is “inactive”.
On the same count and under the same terms, then `O=C(CCNNC(=O)c1ccncc1)NCc1ccccc1`, with “inactive”.
Same read-out and setting: then `O=C(O)c1cc(O)c(O)c(O)c1`, with “inactive”.
On the same count and under the same terms, the entry for `NCCc1ccc(O)c(O)c1` is “inactive”; for `O=C(O)c1ccc(CO)o1` it is “inactive”.
For `O=C(O)CSCC(=O)NC1CCSC1=O` (configuration not stated), the Potency result was “inactive”.

A further experiment is described as follows: p53 small molecule agonists, cell-based qHTS assay with rat liver microsomes (AID 1963578). Further: potency means the concentration at half of the fitted maximal effect. To be noted: HCT-116 p53RE-bla, beta-lactamase ratio, 16 h; series mostly up to 66 µM. In outline:
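With rat liver microsomes and NADPH present (0.5 mg/mL final each), p53RE-bla cells are treated with compound for 16 h at 37 C. LiveBLAzer detection mixture is then applied for 2 h at room temperature in the dark.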
Take `Cc1cc(CCC(=O)OCCOCCOCCOC(=O)CCc2cc(C)c(O)c(C(C)(C)C)c2)cc(C(C)(C)C)c1O`: the Potency entry was “inactive”.
The same measure, in the same setting: then `COCCCOc1ccnc(CS(=O)c2nc3ccccc3[nH]2)c1C` (configuration not stated), with “inactive”.
Regarding `CC(C)(c1ccc(O)cc1)c1ccc(O)cc1`, the Potency result is “inactive”.
In the case of `C[Si](C)O[Si](C)(C)O[Si](C)(C)O[Si](C)C`, the Potency entry was “inactive”.
For the compound `C[C@H]1C[C@H](O)c2ccsc2S1(=O)=O`, the Potency result was “inactive”.
Turning to `CC1=CCC(C(C)(C)O)CC1` (configuration not stated), the Potency result was “inactive”.
Turning to `CCC(C)=O`, the Potency entry was “inactive”.
On the same count and under the same terms, then `N=c1nc(N2CCCCC2)cc(N)n1O`, with “inactive”; and `CC(C)CCCC(C)N` (configuration not stated), with “inactive”; and `COc1ccc2c(c1)CCCC2=O`, with “inactive”.
Still for that read-out and setting: then `CC1=CCC(O)(C(C)C)CC1` (configuration not stated), with “inactive”; and `CCCCCCCC(=O)[O-].CCCCCCCC(=O)[O-].[Zn+2]`, with “inactive”.
Take `Nc1nc(N)c2nc(-c3ccccc3)c(N)nc2n1`: the Potency is 29.2 µM (active) and 17.8 µM (active).
The same measure, in the same setting: then `COC(=O)c1ccccc1C(=O)c1ccc(OCCN2CCCCC2)cc1`, with “inactive”; and `c1coc(CNc2ncnc3nc[nH]c23)c1`, with “inactive”; and `CC1=C(O)C(=O)C(C)O1` (configuration not stated), with “inactive”.
On the same count and under the same terms, the entry for `Cc1[nH]cnc1-c1ccc(Cl)cc1` is “inactive”; for `C1CCCC1` it is “inactive”.
The same measure, in the same setting: the entry for `CCCC(=O)CC` is “inactive”.
Regarding `Oc1ccc(Cl)cc1Sc1cc(Cl)ccc1O`, the Potency result is “inactive”.
In the case of `CCOCOCC`, the Potency entry is “inactive”.
Same read-out and setting: then `CCCC1O[C@@H]2C[C@H]3[C@@H]4CCC5=CC(=O)C=C[C@]5(C)[C@H]4[C@@H](O)C[C@]3(C)[C@]2(C(=O)CO)O1` (some centres not stated), with “inactive”; and `C1C[C@@H]2[C@H]3CC[C@H](C3)[C@@H]2C1`, with “inactive”.
Still for that read-out and setting: then `CC(C)C(=O)c1ccccc1`, with “inactive”; and `Cc1c(C)c2c(c(C)c1O)CCC(C)(COc1ccc(CC3SC(=O)NC3=O)cc1)O2` (configuration not stated), with “inactive”; and `Cc1nc2ccccc2s1`, with “inactive”.
As for `COCCOCCOCCOCCOCCO`, the Potency result was “inactive”.
For the compound `O=C(O)c1cc(-c2ccccc2)nc2ccccc12`, the Potency entry is “inactive”.
Take `COc1cc(C(=S)N2CCOCC2)ccc1O`: the Potency result is “inactive”.
On the same count and under the same terms, then `O=C(O)CCCCCCCCCCCC(=O)O`, with “inactive”; and `O=S(=O)(O)c1cccc2ccccc12`, with “inactive”.
Same read-out and setting: the entry for `COC(=O)CCCCC(=O)O` is “inactive”.
As for `CN(CCOc1ccc(CC2SC(=O)NC2=O)cc1)c1ccccn1` (configuration not stated), the Potency entry was “inactive”.
The same measure, in the same setting: then `O=C(c1ccc(O)cc1O)c1ccc(O)cc1O`, with “inactive”; and `O=C(CCNNC(=O)c1ccncc1)NCc1ccccc1`, with “inactive”; and `O=C(O)c1cc(O)c(O)c(O)c1`, with “inactive”.
Same read-out and setting: the entry for `NCCc1ccc(O)c(O)c1` is “inactive”; for `O=C(O)c1ccc(CO)o1` it is “inactive”.
Same read-out and setting: the entry for `O=C(O)CSCC(=O)NC1CCSC1=O` (configuration not stated) is “inactive”.

The next experiment in a line: p53 small molecule agonists, cell-based qHTS assay with human liver microsomes: qHTS cell viability counter screen (AID 1963579). Further: nearly all actives have a fitted effect of over 45% in size. Further: potency means the concentration at half of the fitted maximal effect. To be noted: p53RE-bla HCT-116 viability, ATP luminescence, 16 h, HLM; series mostly up to 66 µM. The method, boiled down:
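In this multiplexed counter screen, the reporter plates were subsequently treated with CellTiter-Glo so that cell viability, reflected by luminescence, could be recorded for p53RE-bla cells dosed 16 h with compounds under microsomal activation (HLM and NADPH).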
On to `Cc1cc(CCC(=O)OCCOCCOCCOC(=O)CCc2cc(C)c(O)c(C(C)(C)C)c2)cc(C(C)(C)C)c1O`, for which the Potency entry is “inactive”.
With `COCCCOc1ccnc(CS(=O)c2nc3ccccc3[nH]2)c1C` (configuration not stated), the Potency result is “inactive”.
Still for that read-out and setting: then `CC(C)(c1ccc(O)cc1)c1ccc(O)cc1`, with “inactive”; and `C[Si](C)O[Si](C)(C)O[Si](C)(C)O[Si](C)C`, with “inactive”; and `C[C@H]1C[C@H](O)c2ccsc2S1(=O)=O`, with “inactive”.
Still for that read-out and setting: then `CC1=CCC(C(C)(C)O)CC1` (configuration not stated), with “inactive”; and `CCC(C)=O`, with “inactive”; and `N=c1nc(N2CCCCC2)cc(N)n1O`, with “inactive”.
Consider `CC(C)CCCC(C)N` (configuration not stated), for which the Potency entry was “inactive”.
The same measure, in the same setting: the entry for `COc1ccc2c(c1)CCCC2=O` is “inactive”; for `CC1=CCC(O)(C(C)C)CC1` (configuration not stated) it is “inactive”.
Still for that read-out and setting: the entry for `CCCCCCCC(=O)[O-].CCCCCCCC(=O)[O-].[Zn+2]` is “inactive”.
Still for that read-out and setting: the entry for `Nc1nc(N)c2nc(-c3ccccc3)c(N)nc2n1` is “inactive”.
Take `COC(=O)c1ccccc1C(=O)c1ccc(OCCN2CCCCC2)cc1`: the Potency entry is “inactive”.
Still for that read-out and setting: the entry for `c1coc(CNc2ncnc3nc[nH]c23)c1` is “inactive”; for `CC1=C(O)C(=O)C(C)O1` (configuration not stated) it is “inactive”.
Still for that read-out and setting: the entry for `Cc1[nH]cnc1-c1ccc(Cl)cc1` is “inactive”.
For `C1CCCC1`, the Potency entry is “inactive”.
The same measure, in the same setting: then `CCCC(=O)CC`, with “inactive”; and `Oc1ccc(Cl)cc1Sc1cc(Cl)ccc1O`, with 32.3 µM (active) and inactive.
The same measure, in the same setting: then `CCOCOCC`, with “inactive”; and `CCCC1O[C@@H]2C[C@H]3[C@@H]4CCC5=CC(=O)C=C[C@]5(C)[C@H]4[C@@H](O)C[C@]3(C)[C@]2(C(=O)CO)O1` (some centres not stated), with “inactive”; and `C1C[C@@H]2[C@H]3CC[C@H](C3)[C@@H]2C1`, with “inactive”.
On the same count and under the same terms, the entry for `CC(C)C(=O)c1ccccc1` is “inactive”; for `Cc1c(C)c2c(c(C)c1O)CCC(C)(COc1ccc(CC3SC(=O)NC3=O)cc1)O2` (configuration not stated) it is “inactive”; for `Cc1nc2ccccc2s1` it is “inactive”.
Take `COCCOCCOCCOCCOCCO`: the Potency result is “inactive”.
Still for that read-out and setting: the entry for `O=C(O)c1cc(-c2ccccc2)nc2ccccc12` is “inactive”; for `COc1cc(C(=S)N2CCOCC2)ccc1O` it is “inactive”; for `O=C(O)CCCCCCCCCCCC(=O)O` it is “inactive”.
Still for that read-out and setting: then `O=S(=O)(O)c1cccc2ccccc12`, with “inactive”; and `COC(=O)CCCCC(=O)O`, with “inactive”; and `CN(CCOc1ccc(CC2SC(=O)NC2=O)cc1)c1ccccn1` (configuration not stated), with “inactive”.
With `O=C(c1ccc(O)cc1O)c1ccc(O)cc1O`, the Potency result is “inactive”.
Same read-out and setting: then `O=C(CCNNC(=O)c1ccncc1)NCc1ccccc1`, with “inactive”; and `O=C(O)c1cc(O)c(O)c(O)c1`, with “inactive”; and `NCCc1ccc(O)c(O)c1`, with “inactive”.
On the same count and under the same terms, the entry for `O=C(O)c1ccc(CO)o1` is “inactive”; for `O=C(O)CSCC(=O)NC1CCSC1=O` (configuration not stated) it is “inactive”.
